# Among all 350,000 compounds or so, about 9,900 (2.8%) were called active. Another 15% or so got no clear call; they are omitted. Calls come from the whole dose curve; as a rule, active = well fitted activation curve with a large enough effect; inconclusive = small, poorly fitted or top-dose-only effect; inactive = no such curve, though single readings can be large or run the other way. Only a selection was taken, and actives are over-represented in it overall.
# Assay: A quantitative high throughput screen for small molecules that induce DNA re-replication in MCF 10a normal breast cells. For activity, positive = re-replication: % of control where 0% means no effect. Note: nearly all actives have a fitted effect of over 50% in size.
# Conditions: MCF 10A DNA re-replication, Hoechst nuclear intensity, 48 h; series mostly up to 46.1 µM; activity, positive = re-replication: at the top concentration
# Text: H Molecular Libraries Probe Production Network [MLPCN]
# NIH Chemical Genomics Center [NCGC]
# Assay Provider: Melvin DePamphilis, NICHD, NIH
# Eukaryotic cells normally restrict genome duplication to once per cell division. When this process is aberrant, DNA re-replication occurs when cells reinitiate DNA replication before the first round of replication is complete. DNA re-replication induces the DNA damage response, arrests cell proliferation, and triggers apoptosis. The cell cycle components cyclin A, Cdt-1, Cdc6 and geminin are critical regulators of this process and their misregulation results in DNA re-replication in normal and cancer cells. To identify compounds that induce re-replication in normal cells, an image-based assay was used to measure DNA content of nuclei, as detected by the fluorescent DNA binding dye, Hoechst. Cell nuclei were imaged by a fluorescence scanning plate imager and compounds that induce DNA re-replication were identified by the increase of nuclei with elevated fluorescence intensity
# For screening, 250 cells in 5 uL/well were dispensed into black clear 1536-well plates (Aurora) using a solenoid-based dispenser. Following transfer of 23 nL compound or DMSO vehicle by a pin tool, the plates were incubated 48 hr at 37 C and 5% CO2. After addition of 1 uL/well Hoescht stain, the plates were incubated 40 min at 37 C, 5% CO2 and total intensity of fluorescent objects (nuclei) were enumerated by an Acumen Explorer Ex3 (TTP LabTech) fluorescence scanning plate imager (405 nm excitation, 500-530 nm emission).
# Keywords: NIH Roadmap, MLPCN, MLI, MLSMR, qHTS, NCGC, DNA replication, cancer
# Potency is the fitted concentration of half-maximal effect.
SMILES,"activity, positive = re-replication",Potency
CCn1nc(NC(=O)c2ccco2)c2cc3ccc(C)cc3nc21,–,8.91 µM (active)
O=C(COC(=O)c1ccc(O)cc1O)NC(=O)c1ccccc1,0.164% (inactive),–
O=c1[nH]c(NCCO)nnc1Cc1ccc(Cl)cc1,-14.8% (inactive),–
CN(CC(=O)NCC(c1ccccc1)N1CCCC1)S(=O)(=O)c1ccc(Cl)cc1 (stereo unspecified),13.6% (inactive),–
CC(C)(C)OC(=O)N/N=C/c1cn(-c2ccccc2)nc1-c1cccnc1,7.39% (inactive),–
C[C@H](NC(=O)c1[nH]cnc1C(=O)Nc1nccs1)c1ccccc1,5.81% (inactive),–
NC(=O)c1cc(-c2cccnc2)nc2ccc(Br)cc12,-0.473% (inactive),–
O=C(Nc1cccc(Br)c1)C1CC(=O)N(C2CCCC2)C1 (stereo unspecified),0.188% (inactive),–
O=S(=O)([N-]c1nc2ccccc2nc1-[n+]1ccc(Cc2ccccc2)cc1)c1ccc(Br)s1,–,9.2 µM (active)
COc1ccc(C)cc1Nc1nc(-c2c(C)[nH]c3ccccc23)cs1,–,18.4 µM (active)
C=CCNC(=O)c1cc2nc(C3CC3)cc(C(F)F)n2n1,-0.764% (inactive),–
Cc1cccc(C)c1NC(=O)CN(C)C(=O)CCC(=O)c1ccccc1,-6.85% (inactive),–
COc1ccc(/C=N/NC(=O)Nc2ccc3nsnc3c2)c(OC)c1,–,13 µM (active)
O=C(OCCN1C(=O)c2ccccc2C1=O)[C@@H]1CC(O)CN1S(=O)(=O)c1ccccc1[N+](=O)[O-] (stereo partly specified),5.67% (inactive),–
Cn1c(Cc2cccc3ccccc23)nnc1SCC(=O)N1CCN(c2cccc(Cl)c2)CC1,–,13 µM (active)
Cc1ccc(S(=O)(=O)c2c(COC(=O)c3cccc(Cl)c3)c(-c3ccccc3)nn2C)cc1,10.6% (inactive),–
O=C(/C=C/c1ccco1)NC(=S)N1CCCCC1,-8.74% (inactive),–
COc1cc(/C=C/C(=O)OCC(=O)NCCCc2ccccc2)ccc1O,6.85% (inactive),–
O=C1NCC(c2ccccc2)(c2ccccc2)C(=O)N1,-6.97% (inactive),–
COc1ccc(S(=O)(=O)N2CCN(CC(=O)N3c4ccccc4CC3C)CC2)cc1OC (stereo unspecified),6.54% (inactive),–
Cc1ccc(NC(=O)c2sc3nc(N)c(C#N)cc3c2N)cc1,99% (inactive),–
C(#CCN1CCOCC1)CCCN1CCOCC1,-3.95% (inactive),–
CC1CCN(C(=S)c2cccc(O)c2)CC1,–,1.46 µM (active)
CCCn1c(CCNc2nc(-c3ccc(OC)cc3)cs2)nc2ccccc21,24.8% (inactive),–
COc1ccccc1N1N=C(c2cccs2)CC1c1ccccc1 (stereo unspecified),16.3% (inactive),–
O=C(NCCc1ccccc1)C1CCN(S(=O)(=O)c2ccc(Br)s2)CC1,-0.365% (inactive),–

SMILES,"activity, positive = re-replication",Potency
N#CCc1c[nH]c2ccc([N+](=O)[O-])cc12,2.4% (inactive),–
COc1cc(/C=C(\C#N)c2nc3ccccc3[nH]2)ccc1O,19.5% (inactive),–
COC(=O)CSC1=C(C#N)C(c2ccccc2OC)C(C(=O)OC)C(=O)N1 (stereo unspecified),2.02% (inactive),–
CC(C)(C)OC(=O)NCCCCCNC(=O)c1nc[nH]c1C(=O)NCc1ccccc1,19.9% (inactive),–
CC1(C(=O)OCC(=O)Nc2ncc(Cl)cc2Cl)CC1(Cl)Cl (stereo unspecified),1.07% (inactive),–
CCOC(=O)c1ccccc1NS(=O)(=O)c1ccc(OC)cc1,–,16.4 µM (active)
COc1cc2ccccc2cc1C(=O)N(CCN(C)C)c1nc2c(F)cccc2s1,9.27% (inactive),–
COc1ccc(Cl)cc1C(=O)NNC(=S)NC(=O)/C=C/c1ccco1,13.6% (inactive),–
C#CCOCCOCCOCCNc1nc(N2CCN(C(=O)[C@H](CCC(=O)O)n3cc(CN)nn3)CC2)nc(N2CCN(C(=O)[C@H](CCC(=O)O)n3cc(CN)nn3)CC2)n1,-1.24% (inactive),–
O=S(=O)(NCCCCCCNS(=O)(=O)c1c(F)cccc1F)c1ccc2c(c1)OCCO2,12.4% (inactive),–
O=C(NCc1ccccc1)C1=C[C@@H](C2CCCCC2)C[C@@H](OCc2ccc(CO)cc2)O1,–,18.4 µM (active)
O=C(N/N=C/c1cccnc1)c1cc2ccccc2cc1O,-15.4% (inactive),–
CCOc1cc(NC(=O)c2ccccn2)c(OCC)cc1NC(=O)c1ccc(OC)cc1,–,3.26 µM (active)
CCOc1cc(C2C(C(=O)OC)=CN(C3CCCC3)C=C2C(=O)OC)cc(Br)c1O,25.1% (inactive),–
O=C(CCn1c(=O)[nH]c2ccccc2c1=O)NCCCN1CCN(c2cccc(Cl)c2)CC1,1.02% (inactive),–
S=C(NCc1ccco1)NCc1ccccc1Cl,2.77% (inactive),–
C/C=C/c1ccc(OCC(=O)OCC(=O)Nc2c(C)nn(-c3ccccc3)c2C)c(OC)c1,0.529% (inactive),–
Cn1cc(C2OC(=O)c3ccccc32)c2ccccc21 (stereo unspecified),74.6% (inactive),–
CC(=O)Oc1ccc(OC(C)=O)c2c1C1C=CC2CC1,–,10.3 µM (active)
COc1ccc(OC)c2c(N)c(C#N)c(C(F)(F)C(F)(F)F)nc12,17.3% (inactive),–
COC(=O)Cc1csc(Nc2c(C)n(C)n(-c3ccccc3)c2=O)n1,1.03% (inactive),–
CC(C)(C)OC(=O)CNC(=O)c1[nH]cnc1C(=O)N[C@@H](CCCCN)C(=O)OC(C)(C)C,7.94% (inactive),–
Cc1cc(C)cc(NC(=O)C(c2ccccc2)N2CCN(CC(=O)N3CCCC3)CC2)c1 (stereo unspecified),0.469% (inactive),–
C[C@@H]1NS(=O)(=O)c2cc(Cl)ccc2O[C@@H]1c1ccccc1,2.32% (inactive),–
CN[C@H](C(=O)NC[C@H]1O[C@@H](n2cnc3c(N)ncnc32)[C@H](O)[C@@H]1O)[C@@H](C)OCc1ccccc1,25.9% (inactive),–
Cc1c(C)n(Cc2ccc(Cl)cc2)c2ccc(C(=O)NCCCN3CCOCC3)cc12,–,23.1 µM (active)

SMILES,"activity, positive = re-replication",Potency
CN(c1ccccc1)S(=O)(=O)c1cc(C(=O)N2CCN(c3ncccn3)CC2)ccc1Cl,–,20.6 µM (active)
COc1ccccc1C(=O)Nc1ccc(OCC(=O)N2CCCCC2)cc1,-5.49% (inactive),–
Cn1c(N)cc(=O)n(C)c1=S,0.759% (inactive),–
COc1ccccc1-n1nnnc1SCC(=O)NC(=O)Cc1ccccc1,-2.37% (inactive),–
CCOc1cccc(-n2nnnc2-c2ccc(OC)cc2)c1,–,6.51 µM (active)
Cc1cccc(C)c1NC(=O)C(c1ccccc1)N1CC(=O)Nc2ccccc21 (stereo unspecified),0.962% (inactive),–
N#Cc1ccc(CN2CCN(CC(=O)Nc3ccccc3C(=O)NC3CC3)CC2)cc1,-1.12% (inactive),–
Cc1cc(C)cc(NC(=O)CN2C(=O)c3ccccc3C2=O)c1,-6.92% (inactive),–
CCc1ccccc1OCC(=O)Nc1ccc2c(c1)OCCO2,3.44% (inactive),–
Cn1ccc(NC(=O)Nc2ccc(Cl)cc2)n1,-29.8% (inactive),–
Cc1ccccc1-c1nc(C#N)c(NCc2ccco2)o1,-0.678% (inactive),–
Cc1ccc(NC(=O)C2CC(=O)N(c3ccc4c(c3)OCCO4)C2)cc1S(=O)(=O)N1CCCCCC1 (stereo unspecified),19.6% (inactive),–
O=C(O)c1ccccc1/C=N/Nc1ccc(S(=O)(=O)Nc2ccc(Cl)cc2)cc1[N+](=O)[O-],27.4% (inactive),–
CC1Cc2ccccc2N1S(=O)(=O)c1cccc(C(=O)OCC(=O)N2CCOCC2)c1 (stereo unspecified),-9.4% (inactive),–
O=C(CCNS(=O)(=O)c1ccccc1)NCCCc1ccccc1,1.7% (inactive),–
COC(=O)C1=CO[C@@H](O[C@@H]2O[C@H](CO)[C@@H](O)[C@H](O)[C@H]2O)C2C1C[C@H](O)[C@@H]2C (stereo partly specified),3.4% (inactive),–
CCOc1ccc(OCC)c(NC(=O)CCS(=O)(=O)c2ccc(C)cc2)c1,-9.05% (inactive),–
CCCN1CCn2c3c(c4cc(Br)ccc42)CCCC31 (stereo unspecified),–,23.1 µM (active)
Cc1ccc2nc(Nc3ccccc3)cc(C)c2c1,-2.52% (inactive),–
Cc1c(C(=O)N2CCCc3ccccc32)sc2nc(-c3ccccc3)cn12,0.373% (inactive),–
Cc1[nH]c2ccccc2c1SCC(=O)Nc1nccs1,–,0.651 µM (active)
CC1CCN(C(=O)c2cc3nc(C4CC4)cc(C(F)(F)F)n3n2)CC1,9.38% (inactive),–
c1ccc(COc2ccccc2CNCc2cccnc2)cc1,-1.98% (inactive),–
CNc1nc(=O)n(C2CCCO2)cc1C (stereo unspecified),-4.08% (inactive),–
Cc1coc2c(O)cc3c(c12)OC1(N2CCCCC2)C(=O)NCCCC31 (stereo unspecified),–,18.4 µM (active)
CC(=O)NC(CC(=O)Nc1ccc(S(=O)(=O)N2CCOCC2)cc1)c1ccccc1 (stereo unspecified),0.442% (inactive),–

SMILES,"activity, positive = re-replication",Potency
Cc1cccc(NC(=O)CN2C(=O)c3ccccc3C2=O)c1C,14.4% (inactive),–
CN(c1cccc(NC(=O)Nc2ccc(Cl)cc2)c1)S(C)(=O)=O,–,13 µM (active)
Cc1cc(/C=N/NC(=O)c2cccnc2)c(C)n1CC(C)C,-3.64% (inactive),–
Cc1ccc(C)c(NC(=O)COC(=O)c2nn(C)c(=O)c3ccccc23)c1,-0.108% (inactive),–
Cn1c(N)c(C(=O)COC(=O)c2cccc(S(=O)(=O)N3CCOCC3)c2)c(=O)n(C)c1=O,1.02% (inactive),–
O=C(C[C@H]1C/C=C\C[C@@H](NC(=O)OCC2c3ccccc3-c3ccccc32)C(=O)O[C@@H](c2ccccc2)CNC1=O)N[C@H](CO)Cc1ccccc1,–,10.3 µM (active)
O=C(COc1ccc(Cl)cc1Cl)N/N=C/c1ccccn1,7.32% (inactive),–
Cc1c(C(=O)N2CCCc3ccccc32)oc2ccccc12,2.24% (inactive),–
C[C@@H](NC(=O)OC(C)(C)C)c1nnc(S(=O)(=O)Cc2ccccc2)o1,–,18.4 µM (active)
CCCCn1c(=O)c(C(C)=O)c(O)c2ccccc21,5.82% (inactive),–
Cc1cccc(C(=O)NCCCN(C)CCCNC(=O)c2cccc(C)c2)c1,-1.15% (inactive),–
O=[N+]([O-])c1cc2ccccc2nc1-c1ccccc1,5.75% (inactive),–
O=C1OC(Cc2ccccc2)C(c2ccccc2)C1=O (stereo unspecified),11.9% (inactive),–
Cc1cnc(NC(=O)CSc2nnc(-c3ccc(Cl)cc3Cl)n2N)s1,-3.27% (inactive),–
COC(=O)c1cc(-c2cccs2)nc2ccccc12,-1.79% (inactive),–
Cc1ccc(C(=O)Nc2sc(Cc3ccc4c(c3)OCO4)c(C)c2C(N)=O)cc1,–,4.11 µM (active)
CC(C)c1cc(NCc2ccccn2)n2c(nc3ccccc32)c1C#N,14.3% (inactive),–
CCN1C[C@@H]2[C@@H]3C(=O)N(Cc4ccccc4)C(=O)[C@@H]3[C@](Cc3ccccc3)(C(=O)OC)N2C1=NC1CCCCC1,-4.94% (inactive),–
CCC1([N+](=O)[O-])COC(c2ccc(C(C)C)cc2)OC1 (stereo unspecified),1.18% (inactive),–
O=C(CN1C(=O)NC2(CCCCCC2)C1=O)Nc1ccc([N+](=O)[O-])cc1,2.08% (inactive),–
CC(C)c1ccc(S(=O)(=O)N2CCN(C(C)C(=O)NC3CCCC3)CC2)cc1 (stereo unspecified),18.7% (inactive),–
Cc1nc2ccc(N)nc2nc1C,23.5% (inactive),–
COc1ccc(OCc2cn3c(C)cc(C)nc3n2)cc1,-2.68% (inactive),–

# From PubChem BioAssay AID624296 (National Center for Advancing Translational Sciences (NCATS), 2012)
